Data on seven compounds can be found in PubChem BioAssay (Tox21).

Assay [1] concerns the target Thyrotropin receptor (Homo sapiens) (UniProt P16473). The assay can be described thus: qHTS assay to identify small molecule antagonists of the thyroid stimulating hormone receptor (TSHR) signaling pathway (AID 1259385; calls by dose curve; note: nearly all actives have a fitted effect of over 20% in size). The procedure, abridged:
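Antagonist mode: compound-treated TSHR-expressing HEK293 cells were stimulated with 1.5 ng/mL TSH (final) in presence of Ro20-1724 for 30 min at RT. HTRF cAMP detection after 1 h; each compound tested at 15 concentrations, triplicate.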
A general note: In qHTS, concentration-response curves come from the screen itself.

Assay [2] can be described thus: qHTS assay to identify small molecule agonists of the estrogen receptor alpha (ER-alpha) signaling pathway in the presence of an antagonist - cell viability counter screen (AID 1259386).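 Note: cells exposed to compounds for 22 h at 37 °C before the viability read; nearly all actives have a fitted effect of over 30% in size.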 Note: potency is the fitted concentration of half-maximal effect. The procedure, abridged:
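The test measures whether compounds kill ER-alpha reporter cells (VM7Luc4E2) under antagonist co-treatment (ICI-182,780, 10.0nM). Fluorescence from CellTiter-Fluor is read after a 22hr exposure.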

Assay [3] deals with Progesterone receptor (Homo sapiens) (UniProt P06401). As to the kind of experiment: qHTS assay to identify small molecule agonists of the progesterone receptor (PR) signaling pathway (AID 1346784; calls by dose curve; note: nearly all actives have a fitted effect of over 30% in size). The procedure, abridged:
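Using charcoal-stripped serum (2%) to limit endogenous steroids, PR-UAS-bla HEK 293T cells received compounds for 16 hr at 37C after 6 hr plating; beta-lactamase FRET fluorescence was recorded following 2 hr substrate loading at room temperature.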

Assay [4] shares this target. The assay can be described thus: qHTS assay to identify small molecule antagonists of the progesterone receptor (PR) signaling pathway (AID 1346795; active = well fitted inhibition curve with a large enough effect in the signal ratio in the repeat runs, not every such curve was filed as active; the % refers to the signal ratio). An outline of the steps: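 Inhibition of R5020-induced (1 nM final) beta-lactamase reporter signal in PR-UAS-bla HEK293T cells was scored by FRET fluorescence after overnight (16 hr) compound treatment.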
Assay [5] is described as follows: qHTS assay to identify small molecule antagonists of the progesterone receptor (PR) signaling pathway - cell viability counter screen (AID 1346798). Note: nearly all actives have a fitted effect of over 50% in size. Note: potency is the fitted concentration of half-maximal effect. An outline of the steps:
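ATP content as viability readout: CellTiter-Glo luminescence, 30 min room temperature, in PR-UAS-bla HEK293T cells after 16 hr compound/R5020 treatment at 37C and 5% CO2.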

Assay [6] in a line: qHTS assay to identify small molecule agonists of the progesterone receptor (PR) signaling pathway - cell viability counter screen (AID 1346799; calls by dose curve; note: nearly all actives have a fitted effect of over 45% in size). An outline of the steps:
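Cytotoxicity in PR-bla HEK293T cells: 16 h compound, 37C; CellTiter-Glo added post-FRET read; luminescence after 30 min RT.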

Assay [7] in a line: qHTS assay to identify small molecule antagonists of the TGF-beta/Smad signaling pathway - cell viability counter screen (AID 1346824). Note: nearly all actives have a fitted effect of over 50% in size. The procedure, abridged: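 Cytotoxicity counter-screen run in the same wells as the beta-lactamase Smad reporter read: CellTiter-Glo luminescence after 30 min at room temperature. HEK 293T SBE-bla cells had 5 hr compound exposure at 37 C with TGF-beta1 (0.25 ng/mL stock).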

Assay [8] in a line: qHTS assay to identify small molecule agonists of the TGF-beta/Smad signaling pathway (AID 1346859; active = well fitted activation curve with a large enough effect in the signal ratio in the repeat runs, not every such curve was filed as active; the % refers to the signal ratio; note: series mostly up to about 77 µM). An outline of the steps:
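Stable Smad binding element-beta-lactamase HEK 293T cells; 5 hr compound exposure at 37 C under 5% CO2; 2 hr room-temperature substrate step; fluorescence excited at 405 nm, collected at 460 nm and 530 nm.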

Assay [9] in a line: Caspase-3/7 induction in HepG2 cells by small molecules, qHTS assay (AID 1346978). Note: nearly all actives have a fitted effect of over 15% in size. An outline of the steps:
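Caspase-3/7 induction was measured by Caspase-Glo 3/7 luminescence (30 min, room temperature) after a 17 hr compound exposure of wild-type HepG2 cells seeded at 2,000 per well and pre-incubated 5 hr.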

Assay [10] in a line: Caspase-3/7 induction in CHO-K1 cells by small molecules, qHTS cell viability counter screen (AID 1346979). Note: nearly all actives have a fitted effect of over 35% in size. Note: potency is the fitted concentration of half-maximal effect. The procedure, abridged:
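To flag cytotoxic compounds, treated CHO-K1 wild-type cells were given CellTiter-Fluor at 16hr and read fluorescently after 1hr at 37C; the caspase-3/7 luminescence was measured in these same wells.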

A short description of assay [11]: Caspase-3/7 induction in CHO-K1 cells by small molecules, qHTS assay (AID 1346980). Note: nearly all actives have a fitted effect of over 15% in size. The procedure, abridged:
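Luminescent Caspase-Glo 3/7 read (30min, room temperature) quantified apoptosis induction. Cells were wild-type CHO-K1, treated with compound for 17hr at 37 C and 5% CO2.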

The nature of assay [12]: Caspase-3/7 induction in HepG2 cells by small molecules, qHTS cell viability counter screen (AID 1346981). Note: nearly all actives have a fitted effect of over 30% in size. Note: potency is the fitted concentration of half-maximal effect. An outline of the steps: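 Treatment of HepG2 cells with DMSO-delivered compounds ran 16 hr at 37 C following a 5-hr pre-incubation of 2,000 cells/well. CellTiter-Fluor fluorescence, read after 1 hr, served as the viability measure in a qHTS format.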
Assay [13] addresses Nuclear receptor subfamily 1 group I member 2 (Homo sapiens) (UniProt O75469). The assay can be described thus: Human pregnane X receptor (PXR) small molecule agonists, qHTS assay (AID 1346982). Note: nearly all actives have a fitted effect of over 35% in size. Note: potency is the fitted concentration of half-maximal effect. An outline of the steps: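 Stable HepG2 line reporting PXR-mediated CYP3A4 expression via luciferase. Treatment: 24 hr with compounds in DMSO at 37 C. Detection: ONE-Glo luminescence.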

For assay [14], the target named is Nuclear receptor subfamily 1 group I member 2 (Rattus norvegicus) (UniProt Q9R1A7). As to the kind of experiment: Rat pregnane X receptor (rPXR) activation by small molecules, qHTS assay (AID 1346983). Note: nearly all actives have a fitted effect of over 20% in size. The settings on record: rPXR luciferase reporter cells, One-Glo luminescence, 24 h; max activation: stronger effect = higher value. The procedure, abridged:
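Luminescent readout (One-Glo luciferase, 30 min room temperature) followed 24 hr compound treatment at 37 C of rPXR cells plated 2,000 per well and preincubated 5hr; qHTS format with compounds delivered in DMSO.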

Assay [15] has as its target Nuclear receptor subfamily 1 group I member 2 (Homo sapiens) (UniProt O75469). As to the kind of experiment: CYP3A4 induction through human pregnane X receptor (PXR) by small molecules, qHTS assay (AID 1346984). Note: nearly all actives have a fitted effect of over 40% in size. An outline of the steps: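 After 24 h at 37C with compound, DPX-2 cells (HepG2, co-transfected PXR response element and CYP3A4 promoter-luciferase) got 3uM final P450-Glo Luciferin-IPA for 3 h; One-Glo luminescence followed.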

For assay [16] the target is unchanged. As to the kind of experiment: Human pregnane X receptor (PXR) activation by small molecules, qHTS assay (AID 1346985). Note: nearly all actives have a fitted effect of over 40% in size. Note: potency is the fitted concentration of half-maximal effect. An outline of the steps:
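DPX-2 cells (HepG2 co-transfected with a PXR response element and a CYP3A4-promoter luciferase construct) were seeded at 2,000 per well, rested 5 hr at 37C, then exposed to DMSO-dissolved compounds for 24 hr. Activation was read as luciferase luminescence.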

Assay [17] is described as follows: qHTS assay to identify small molecule agonists of the TGF-beta/Smad signaling pathway - cell viability counter screen (AID 1346829). Note: nearly all actives have a fitted effect of over 45% in size. Note: potency is the fitted concentration of half-maximal effect. An outline of the steps: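 Here the cytotoxicity of library compounds is measured in SBE-bla HEK 293T cells treated for 5 hr, using CellTiter-Glo added to wells already read for the beta-lactamase reporter.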
The target of assay [18] is Thyrotropin-releasing hormone receptor (Homo sapiens) (UniProt P34981). As to the kind of experiment: qHTS assay to identify small molecule antagonists of the thyrotropin-releasing hormone receptor (TRHR) signaling pathway (AID 1346877; active = well fitted inhibition curve with a large enough effect in the repeat runs, not every such curve was filed as active; note: series mostly up to about 51 µM). The procedure, abridged:
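Overnight-plated (18 h, 37 °C) HEK293 cells expressing TRHR were dye-loaded 2 h, treated with compound, then stimulated with TRH at 1 nM final. Fluorescence intensity was captured every second for 3 min.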

Assay [19] shares this target. As to the kind of experiment: qHTS assay to identify small molecule agonists of the thyrotropin-releasing hormone receptor (TRHR) signaling pathway (AID 1346891; calls by dose curve;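 note: HEK293 cells expressing TRHR with calcium dye readout; series mostly up to about 58 µM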). An outline of the steps: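 In 1536-format, 1500 TRHR-Hek293 cells per well grew 18 h, took up calcium dye for 2 h at 37 °C, received compound, and were read kinetically; 15-point titrations, triplicates.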

Assay [20] is described as follows: Human pregnane X receptor (PXR) small molecule agonists, qHTS cell viability counter screen (AID 1346977). Note: nearly all actives have a fitted effect of over 50% in size. Note: potency is the fitted concentration of half-maximal effect. The procedure, abridged: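 Readout is CellTiter-Fluor fluorescence from PXR-Luc HepG2 cells. Plated cells rested 5hr, then were treated with compounds for 24hr at 37C and 5% CO2, with reagent present during the last hour.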

Molecules are shown by their SMILES. Several values for one entry are separate records, joined by “and”; a condition that tells them apart may be missing. Equal entries are not always repeated. Records with an inconclusive call do not appear. The source holds several records for some structures; these can differ, active in one and inactive in another. Activity calls are given as the source filed them. Unless noted, calls come from the whole dose curve; as a rule, active = well fitted curve in the direction sought with a large enough effect in the repeat runs; inconclusive = weak or mixed curves; inactive = no such curve, though single readings can be large; an effect the other way counts as inactive or inconclusive.
% is set by controls: 0 for no effect and ±100 for the full control effect.

Chain of Thyrotropin receptor (Homo sapiens) (P16473 whole entry, looked up): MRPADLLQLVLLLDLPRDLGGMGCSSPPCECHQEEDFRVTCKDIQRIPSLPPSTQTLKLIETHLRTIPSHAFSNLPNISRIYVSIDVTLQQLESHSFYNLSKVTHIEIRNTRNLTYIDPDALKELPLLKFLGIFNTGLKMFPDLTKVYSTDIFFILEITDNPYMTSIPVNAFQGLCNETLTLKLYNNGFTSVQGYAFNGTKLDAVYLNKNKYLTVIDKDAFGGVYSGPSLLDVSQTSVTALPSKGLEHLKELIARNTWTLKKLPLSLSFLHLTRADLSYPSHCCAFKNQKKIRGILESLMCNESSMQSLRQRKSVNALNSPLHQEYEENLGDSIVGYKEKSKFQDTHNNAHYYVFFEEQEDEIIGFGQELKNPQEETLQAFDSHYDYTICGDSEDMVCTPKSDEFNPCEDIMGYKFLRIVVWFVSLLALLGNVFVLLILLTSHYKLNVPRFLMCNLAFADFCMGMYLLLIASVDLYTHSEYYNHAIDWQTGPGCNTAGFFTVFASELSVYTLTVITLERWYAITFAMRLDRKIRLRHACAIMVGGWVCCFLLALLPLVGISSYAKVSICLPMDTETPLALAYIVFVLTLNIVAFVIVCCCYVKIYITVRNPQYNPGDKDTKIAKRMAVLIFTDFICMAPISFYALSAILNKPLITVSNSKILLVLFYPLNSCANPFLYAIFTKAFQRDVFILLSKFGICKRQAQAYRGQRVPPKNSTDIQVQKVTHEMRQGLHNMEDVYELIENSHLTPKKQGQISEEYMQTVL
Chain of Thyrotropin-releasing hormone receptor (Homo sapiens) (P34981 whole entry, looked up): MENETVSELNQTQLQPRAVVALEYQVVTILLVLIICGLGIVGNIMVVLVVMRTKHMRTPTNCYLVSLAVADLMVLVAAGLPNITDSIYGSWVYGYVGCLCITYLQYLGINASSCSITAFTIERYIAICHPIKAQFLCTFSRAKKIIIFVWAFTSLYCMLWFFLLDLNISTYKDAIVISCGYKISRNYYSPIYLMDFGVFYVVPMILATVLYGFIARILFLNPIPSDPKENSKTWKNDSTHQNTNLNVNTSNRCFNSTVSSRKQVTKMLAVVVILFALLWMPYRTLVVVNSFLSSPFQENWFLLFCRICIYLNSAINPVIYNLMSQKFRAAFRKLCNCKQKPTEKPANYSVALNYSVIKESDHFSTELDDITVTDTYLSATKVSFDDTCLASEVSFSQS
Chain of Nuclear receptor subfamily 1 group I member 2 (Homo sapiens) (O75469 whole entry, looked up): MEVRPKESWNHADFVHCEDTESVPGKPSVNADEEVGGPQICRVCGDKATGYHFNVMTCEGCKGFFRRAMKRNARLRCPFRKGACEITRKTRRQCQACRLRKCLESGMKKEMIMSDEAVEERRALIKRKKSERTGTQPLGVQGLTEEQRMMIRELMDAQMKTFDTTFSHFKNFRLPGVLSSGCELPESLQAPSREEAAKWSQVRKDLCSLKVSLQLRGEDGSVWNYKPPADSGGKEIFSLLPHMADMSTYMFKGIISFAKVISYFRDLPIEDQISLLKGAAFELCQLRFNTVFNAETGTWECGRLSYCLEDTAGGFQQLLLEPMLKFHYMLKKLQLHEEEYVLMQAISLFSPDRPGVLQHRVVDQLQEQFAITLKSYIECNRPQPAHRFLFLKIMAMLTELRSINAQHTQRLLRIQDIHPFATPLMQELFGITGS
Chain of Progesterone receptor (Homo sapiens) (P06401 whole entry, looked up): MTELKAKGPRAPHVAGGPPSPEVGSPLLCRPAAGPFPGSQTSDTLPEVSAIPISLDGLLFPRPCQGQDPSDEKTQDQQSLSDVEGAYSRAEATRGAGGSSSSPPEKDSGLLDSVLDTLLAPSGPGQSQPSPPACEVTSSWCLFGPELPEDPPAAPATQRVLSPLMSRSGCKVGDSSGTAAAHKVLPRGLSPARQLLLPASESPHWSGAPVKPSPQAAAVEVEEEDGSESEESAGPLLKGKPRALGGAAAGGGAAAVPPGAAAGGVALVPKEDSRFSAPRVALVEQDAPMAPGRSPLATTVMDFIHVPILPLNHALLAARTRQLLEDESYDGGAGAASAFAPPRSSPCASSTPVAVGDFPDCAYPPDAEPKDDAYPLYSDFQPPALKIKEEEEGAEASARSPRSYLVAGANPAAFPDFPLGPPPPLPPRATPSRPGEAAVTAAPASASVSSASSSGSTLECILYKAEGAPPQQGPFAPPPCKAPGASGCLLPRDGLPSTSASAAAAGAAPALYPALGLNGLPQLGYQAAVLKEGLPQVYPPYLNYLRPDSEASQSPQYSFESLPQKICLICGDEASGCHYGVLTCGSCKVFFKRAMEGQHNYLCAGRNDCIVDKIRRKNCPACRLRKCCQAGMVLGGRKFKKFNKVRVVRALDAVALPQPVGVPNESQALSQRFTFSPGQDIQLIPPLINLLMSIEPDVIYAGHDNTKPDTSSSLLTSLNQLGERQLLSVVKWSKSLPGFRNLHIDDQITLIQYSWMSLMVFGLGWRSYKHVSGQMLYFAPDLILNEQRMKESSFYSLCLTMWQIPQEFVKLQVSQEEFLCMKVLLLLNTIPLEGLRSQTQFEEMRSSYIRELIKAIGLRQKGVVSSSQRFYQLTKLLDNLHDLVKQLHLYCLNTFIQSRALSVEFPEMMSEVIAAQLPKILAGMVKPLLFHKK
Chain of Nuclear receptor subfamily 1 group I member 2 (Rattus norvegicus) (Q9R1A7 whole entry, looked up): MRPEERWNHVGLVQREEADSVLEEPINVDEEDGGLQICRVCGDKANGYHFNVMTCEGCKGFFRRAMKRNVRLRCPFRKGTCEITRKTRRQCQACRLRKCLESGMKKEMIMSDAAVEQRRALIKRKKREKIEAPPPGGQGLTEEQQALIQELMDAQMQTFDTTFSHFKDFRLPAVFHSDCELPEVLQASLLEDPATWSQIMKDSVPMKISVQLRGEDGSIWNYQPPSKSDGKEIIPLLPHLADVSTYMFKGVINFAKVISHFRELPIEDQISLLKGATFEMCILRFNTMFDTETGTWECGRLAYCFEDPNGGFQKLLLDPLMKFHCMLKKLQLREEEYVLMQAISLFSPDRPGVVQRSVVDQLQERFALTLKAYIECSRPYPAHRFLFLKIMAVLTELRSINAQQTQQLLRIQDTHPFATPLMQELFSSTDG

With `OC[C@@H](O)[C@@H](O)[C@H](O)[C@H](O)CO`, the result in assay [1], in assay [8] and in assay [11] was inactive. The Potency entry in assay [2], in assay [3], in [4], in assay [5], in assay [6] and in assay [7] was “inactive” each time. The Potency entry in [9], in assay [10], in assay [12], in [13], in assay [15] and in assay [16] was “inactive” in each case. In addition, the max activation in assay [14] was -0.524% (inactive).
With `CC(C)(C)CC(C)(C)c1ccc(O)c(-n2nc3ccccc3n2)c1`, the result in assay [1], in [8] and in assay [18] was inactive. The Potency entry in [2], in [3], in [4], in [19], in [20] and in [9] was “inactive” throughout. The Potency result in [10], in assay [12] and in assay [15] was “inactive” each time. For the same compound, the Potency is 49.2 µM (active) in assay [5]; 44.3 µM (active) and inactive in assay [17]; 27.7 µM (active) and 11.9 µM (active) in assay [13]; 7.94 µM (active) in assay [16]. Further, in assay [14], the max activation was -2.63% (inactive).
`CCCCOCCOCCOC(C)=O`: the Potency entry in assay [2], in assay [3], in assay [4], in assay [5], in [6] and in [7] was “inactive” in each case. Also, the Potency result in [17], in assay [19], in assay [20], in [9], in [10] and in [12] was “inactive” each time. In assay [13], the Potency result is “inactive”. Also, the result in assay [8], in [18] and in [11] was inactive.
Take `CC1=C(/C=C/C(C)=C/C=C/C(C)=C/C(=O)O)C(C)(C)CCC1`: the Potency result in assay [2], in assay [3], in assay [4], in [5], in assay [6] and in assay [7] was “inactive” each time. Moreover, the Potency entry in [19], in [20], in [9] and in assay [12] was “inactive” each time. Besides, the result in [8] and in [18] was inactive. Moreover, the Potency was 68.5 µM (active) and inactive in assay [10]; 54.5 µM (active) and 61.1 µM (active) and 33.5 µM (active) in assay [13].
On to `CC(=O)/C=C/C1=C(C)CCCC1(C)C`, for which the Potency entry in assay [2], in assay [3], in [4], in assay [5], in assay [6] and in assay [7] was “inactive” in each case. Further, the Potency entry in assay [17], in assay [19], in [20], in [9], in [10] and in assay [12] was “inactive” throughout. The compound was classed as inactive in assay [8], in assay [18] and in [11]. In assay [13], the Potency is 55.5 µM (active) and 17.2 µM (active) and 21.7 µM (active).
On to `O=[N+]([O-])c1ccc(O)cc1`, for which the outcome in assay [1] and in assay [8] was inactive. The Potency is 56.6 µM (active) and 43.3 µM (active) and 48.6 µM (active) in [2]; 44.7 µM (active) and 48.6 µM (active) in assay [20]; 56.6 µM (active) and 54.5 µM (active) and 48.6 µM (active) in assay [10]; 56.6 µM (active) and 61.1 µM (active) and 54.5 µM (active) in assay [12]. Besides, the Potency result in assay [3], in assay [4], in [5], in assay [6], in assay [7] and in assay [9] was “inactive” in each case. In addition, the Potency entry in assay [13] was “inactive”.
For the compound `CCCCOC(=O)CCCCCCCCC(=O)OCCCC`, the compound was classed as inactive in assay [1] and in [8]. Moreover, the Potency entry in [2], in assay [3], in [4], in [5], in assay [6] and in assay [7] was “inactive” each time. In addition, the Potency result in assay [9], in [10], in assay [12] and in assay [13] was “inactive” each time.
